# Reference: PubChem BioAssay AID1422 (Emory University Molecular Libraries Screening Center, 2008)
# The campaign covered roughly 260,000 compounds. About 1,300 (0.5%) were called active.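 Rule for the calls: active = percent inhibition above 40 after rounding to a whole number; inactive = the rest.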 Many of the other results were omitted from the sample, so actives are more common in it than they were.
# Molecular target: Prostaglandin E2 receptor EP2 subtype (Homo sapiens) (UniProt P43116)
# Assay: human EP2 receptor antagonists, primary screen, TR-FRET cAMP, C6 glioma cells (AID 1422);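 note: rat C6 glioma host cells with rolipram phosphodiesterase inhibitor present; the protocol text gives 20 µM as final concentration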
# Conditions: C6 glioma cells expressing human EP2, cAMP TR-FRET; at 25 µM; stronger effect = higher value; cells stimulated with saturating PGE2
# Prostaglandin E2 receptor EP2 subtype (Homo sapiens), sequence (P43116 whole entry, looked up): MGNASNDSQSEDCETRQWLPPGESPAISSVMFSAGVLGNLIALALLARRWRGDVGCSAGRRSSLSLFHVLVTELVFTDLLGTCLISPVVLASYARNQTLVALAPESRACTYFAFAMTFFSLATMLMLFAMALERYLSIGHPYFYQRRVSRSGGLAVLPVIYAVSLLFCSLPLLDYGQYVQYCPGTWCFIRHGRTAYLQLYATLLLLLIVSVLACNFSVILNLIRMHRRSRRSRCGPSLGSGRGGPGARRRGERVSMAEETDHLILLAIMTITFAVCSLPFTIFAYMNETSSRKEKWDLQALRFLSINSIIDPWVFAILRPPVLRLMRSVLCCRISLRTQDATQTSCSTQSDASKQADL
row,Structure (SMILES),inhibition
1,Cc1nc(NC(=O)c2sc3nc4c(C)cccc4cc3c2N)sc1C,19.7% (inactive)
2,NC1(C(=O)OCc2ccccc2)CCCC1,42.6% (active)
3,COc1ccc2cc(CN(C(=O)Nc3ccc(F)cc3)C3CCCC3)c(=O)[nH]c2c1,8.38% (inactive)
4,C=C(C)Cn1c(N2CCC(C)CC2)nc2c1c(=O)[nH]c(=O)n2C,10.2% (inactive)
5,COc1ccc2cc(C#N)c(SCC(=O)Nc3ccccc3Br)nc2c1,27% (inactive)
6,Cc1ccc(-c2cc(N)c(=O)n(CC(=O)N3c4ccccc4CC3C)n2)o1 (configuration not stated),9.35% (inactive)
7,ClC(Cl)(Cl)C(N1CCN(c2ccccc2)CC1)N1CCN(c2ccccc2)CC1,46.7% (active)
8,Cc1[nH]nc2c1C(c1ccc(OCC(=O)N3CCCC3)cc1)C(C#N)=C(N)O2 (configuration not stated),10.8% (inactive)
9,Cc1cc2ccccc2n1CCC(=O)O,7.85% (inactive)
10,CC1CCc2c(sc3ncn4c(SCC(=O)N5CCc6ccccc65)nnc4c23)C1 (configuration not stated),16.8% (inactive)
11,O=C(O)c1nn(-c2ccc(Cl)cc2)c2c1C(=O)c1ccccc1C2=O,42.4% (active)
12,Cc1c(NC(=O)c2cc(-c3ccc(Cl)s3)nc3ccccc23)c(=O)n(-c2ccccc2)n1C,13.1% (inactive)
13,CC(=O)C(C)n1c(CN2CCC(C)CC2)nc2c1c(=O)n(C)c(=O)n2C (configuration not stated),7.13% (inactive)
14,COc1ccc2c(c1)NC1(CCN(C(=O)c3cnsc3)CC1)c1cccn1-2,9.97% (inactive)
15,COc1ccc(C(O)CN2CCC(O)(c3ccc4c(c3)OCO4)CC2)cc1 (configuration not stated),6.32% (inactive)
16,O=C1c2cccc3cc(Br)cc(c23)C(=O)N1Nc1ccccc1,7.35% (inactive)
17,Cc1ccc(NC=C2C(=O)OC(C)(C)OC2=O)cc1Cl,10% (inactive)
18,CCOC(=O)c1cc(-c2ccc(Cl)s2)nc2c1c(C)nn2C,41.6% (active)
19,COc1ccc2[nH]c(=S)cc(C)c2c1,7.37% (inactive)
20,Cc1ccc2[nH]c(=O)c(CN(Cc3ccccc3Cl)C(=O)N3CCCC3)cc2c1,11.3% (inactive)
21,Cc1ccc(-c2nc3ccccc3[nH]c2=O)cc1,12.3% (inactive)
22,CCOc1ccc2nc(SCC(=O)OC(C)C)c(C#N)cc2c1,10.9% (inactive)
23,CC(Nc1nc(N2CCN(CCO)CC2)nc2ccccc12)c1ccccc1 (configuration not stated),7.4% (inactive)
24,Cc1ccc2c(c1)C(O)CC1(CCN(CC(O)c3ccc(F)c(F)c3)CC1)O2 (configuration not stated),8.77% (inactive)

row,Structure (SMILES),inhibition
1,CN(C)S(=O)(=O)c1ccc(S(=O)(=O)N2CCN(c3ccccc3F)CC2)cc1,15.4% (inactive)
2,CC1Cc2cc(C(O)CN3CCCC3)ccc2N1C(=O)C(C)(C)C (configuration not stated),6.03% (inactive)
3,O=C(Nc1cccnc1)c1ccc(Cl)c([N+](=O)[O-])c1,3.46% (inactive)
4,Cc1cccc(N(CC(=O)NC2CCCC2)C(=O)c2snc(C(=O)NC3CCCCC3)c2N)c1C,13.6% (inactive)
5,COc1ccc(CNC(=O)CCSc2nc(-c3ccco3)cc(C(F)(F)F)n2)cc1,9.17% (inactive)
6,Cc1[nH]c2ccc(-c3nnc(SCCC#N)n3C)cc2c1C,10.1% (inactive)
7,O=C(O)Cc1sc(-c2ccccc2)nc1-c1cccs1,43% (active)
8,OC[C@@H]1O[C@H](n2cnc3c(SCc4ccccc4)ncnc32)[C@H](O)[C@H]1O,48.2% (active)
9,C=CCOc1cccc(C2C(C(=O)c3ccc(C)o3)=C(O)C(=O)N2c2nnc(C)s2)c1 (configuration not stated),45.8% (active)
10,CCOc1ccc(NC(=S)N(CCO)Cc2cc3c(C)cc(C)cc3[nH]c2=O)cc1,6.48% (inactive)
11,Cc1cccc2cc(CN(Cc3cccs3)Cc3nnnn3C3CCCCC3)c(=O)[nH]c12,2.93% (inactive)
12,Cn1c(=O)c2cc(S(=O)(=O)NC3(c4ccccc4F)CC3)ccc2n(C)c1=O,10.9% (inactive)
13,CN(C)CCCNC(=O)C(=O)Nc1ccc2c(c1)OCO2,13.4% (inactive)
14,O=C(O)COc1nc(N2CCCCC2)nc(N2CCCCC2)n1,11.5% (inactive)
15,CCc1c(-c2ccccc2)nc(N)c(C#N)c1-c1cccs1,5.93% (inactive)
16,Cc1ncc([N+](=O)[O-])n1Cc1nnc(N)s1,11.5% (inactive)
17,Cc1c(O)c(Br)c(C)c(O)c1Br (tested in a mixture with another compound),105% (active)
18,Cc1cc(Cl)ccc1OCC(=O)Oc1c(Cl)c(Cl)c(Cl)c(Cl)c1Cl,50.2% (active)
19,COc1ccc(C(=O)O/N=C(\N)Cc2ccc(Cl)cc2Cl)cc1OC,14.2% (inactive)
20,CCc1ccc2nc3sc(C(=O)NCc4ccc5c(c4)OCO5)c(N)c3cc2c1,13.9% (inactive)
21,Cc1cccc2cc(CN(Cc3ccco3)S(=O)(=O)c3cccc4nsnc34)c(=O)[nH]c12,24.1% (inactive)
22,Cc1nn(CC(=O)Nc2cccc3ncccc23)c(=O)c2ccccc12,6.79% (inactive)
23,c1ccc2sc(NN=C3CCCC3)nc2c1,1.63% (inactive)
